# This excerpt belongs to a sample that is enriched for the strongest signals.
# Experiments:
# Assay in all cases: glycan array binding signal (z-score within array); higher = stronger binding
# Conditions in all cases: glycan notation: IUPAC condensed, linker removed
# [1] = target: Fuc(a1-2)Gal(b1-3)[Fuc(a1-4)]GlcNAc(b1-3)[Fuc(a1-3)[Gal(b1-4)]GlcNAc(b1-6)]Gal(b1-4)Glc
# Summary of the method: (§1)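 The binding signal is a Z-score computed within each array. Data were drawn from 3228 arrays in the Consortium for Functional Glycomics database, restricted to those with a known protein sequence. Scores were averaged over arrays of the same protein sequence at different concentrations or buffers, and over linkers, and negative values can be taken as non-binding.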
# [2] = target: Fuc(a1-2)Gal(b1-4)GlcNAc6S
# Summary of the method: as §1
# Fuc(a1-2)[Gal(a1-3)]Gal = target: Fuc(a1-2)[Gal(a1-3)]Gal
# Summary of the method: as §1
# [3] = target: Fuc(a1-3)[Gal(b1-4)]GlcNAc(b1-2)Man(a1-3)[Fuc(a1-3)[Gal(b1-4)]GlcNAc(b1-2)Man(a1-6)]Man(b1-4)GlcNAc(b1-4)GlcNAc
# Summary of the method: as §1
# [4] = target: Gal(a1-3)Gal(b1-4)[Fuc(a1-3)]GlcNAc(b1-2)Man(a1-3)[Gal(a1-3)Gal(b1-4)[Fuc(a1-3)]GlcNAc(b1-2)Man(a1-6)]Man(b1-4)GlcNAc(b1-4)GlcNAc
# Summary of the method: as §1
# [5] = target: Gal(a1-4)Gal(b1-4)GlcNAc(b1-2)Man(a1-3)[Gal(a1-4)Gal(b1-4)GlcNAc(b1-2)Man(a1-6)]Man(b1-4)GlcNAc(b1-4)GlcNAc
# Summary of the method: as §1
# Gal(b1-3)Gal = target: Gal(b1-3)Gal
# Summary of the method: as §1
# [6] = target: Gal(b1-3)GalNAc(a1-3)[Fuc(a1-2)]Gal(b1-4)Glc
# Summary of the method: as §1
# [7] = target: Gal(b1-3)GlcNAc(b1-2)Man(a1-3)[Gal(b1-3)GlcNAc(b1-2)Man(a1-6)]Man(b1-4)GlcNAc(b1-4)GlcNAc
# Summary of the method: as §1
# [8] = target: Gal(b1-3)GlcNAc(b1-3)Gal(b1-4)Glc
# Summary of the method: as §1
# [9] = target: Gal(b1-4)GlcNAc(b1-2)Man(a1-3)[Man(a1-6)]Man(b1-4)GlcNAc(b1-4)GlcNAc
# Summary of the method: as §1
# [10] = target: Gal(b1-4)GlcNAc(b1-2)[Gal(b1-4)GlcNAc(b1-4)]Man(a1-3)[Gal(b1-4)GlcNAc(b1-2)Man(a1-6)]Man(b1-4)GlcNAc(b1-4)GlcNAc
# Summary of the method: as §1
# Gal6S(b1-4)Glc6S = target: Gal6S(b1-4)Glc6S
# Summary of the method: as §1
# GlcNAc(b1-3)Gal = target: GlcNAc(b1-3)Gal
# Summary of the method: as §1
# [11] = target: Man(a1-2)Man(a1-2)Man(a1-3)Man
# Summary of the method: as §1
# [12] = target: Man(a1-2)Man(a1-2)Man(a1-6)[Man(a1-3)]Man
# Summary of the method: as §1
# Man(a1-2)Man(a1-3)Man = target: Man(a1-2)Man(a1-3)Man
# Summary of the method: as §1
# [13] = target: Man(a1-2)Man(a1-3)[Man(a1-2)Man(a1-6)]Man
# Summary of the method: as §1
# [14] = target: Man(a1-2)Man(a1-3)[Man(a1-2)Man(a1-6)]Man(a1-6)[Man(a1-2)Man(a1-2)Man(a1-3)]Man
# Summary of the method: as §1
# [15] = target: Man(a1-2)Man(a1-6)[Man(a1-3)]Man(a1-6)[Man(a1-2)Man(a1-2)Man(a1-3)]Man
# Summary of the method: as §1
# Man(a1-3)[Man(a1-6)]Man = target: Man(a1-3)[Man(a1-6)]Man
# Summary of the method: as §1
# [16] = target: Man(a1-3)[Man(a1-6)]Man(b1-4)GlcNAc(b1-4)GlcNAc
# Summary of the method: as §1
# [17] = target: Neu5Ac(a2-3)Gal(b1-3)[Fuc(a1-4)]GlcNAc
# Summary of the method: as §1
# [18] = target: Neu5Ac(a2-3)Gal(b1-4)GlcNAc
# Summary of the method: as §1
# [19] = target: Neu5Ac(a2-3)Gal(b1-4)[Fuc(a1-3)]GlcNAc(b1-3)Gal
# Summary of the method: as §1
# [20] = target: Neu5Ac(a2-3)[GalNAc(b1-4)]Gal(b1-4)Glc
# Summary of the method: as §1
# [21] = target: Neu5Ac(a2-6)Gal(b1-4)GlcNAc(b1-2)Man(a1-6)Man(b1-4)GlcNAc(b1-4)GlcNAc
# Summary of the method: as §1
# [22] = target: Neu5Ac(a2-6)Gal(b1-4)GlcNAc(b1-3)Gal(b1-4)GlcNAc(b1-3)Gal(b1-4)GlcNAc
# Summary of the method: as §1
# [23] = target: Neu5Ac(b2-6)Gal(b1-4)GlcNAc
# Summary of the method: as §1
# [24] = target: Neu5Gc(a2-3)Gal(b1-3)[Fuc(a1-4)]GlcNAc
# Summary of the method: as §1
# [25] = target: GlcNAc(b1-2)[GlcNAc(b1-4)]Man(a1-3)[GlcNAc(b1-4)][GlcNAc(b1-2)[GlcNAc(b1-6)]Man(a1-6)]Man(b1-4)GlcNAc(b1-4)[Fuc(a1-6)]GlcNAc
# Summary of the method: as §1
# [26] = target: GlcNAc(b1-3)Gal(b1-4)GlcNAc(b1-2)Man(a1-3)[GlcNAc(b1-3)Gal(b1-4)GlcNAc(b1-2)Man(a1-6)]Man(b1-4)GlcNAc(b1-4)GlcNAc
# Summary of the method: as §1
# [27] = target: GlcNAc(b1-3)Gal(b1-4)GlcNAc(b1-3)Gal(b1-4)GlcNAc(b1-2)[GlcNAc(b1-3)Gal(b1-4)GlcNAc(b1-3)Gal(b1-4)GlcNAc(b1-6)]Man(a1-6)[GlcNAc(b1-3)Gal(b1-4)GlcNAc(b1-3)Gal(b1-4)GlcNAc(b1-2)Man(a1-3)]Man(b1-4)GlcNAc(b1-4)[Fuc(a1-6)]GlcNAc
# Summary of the method: as §1
# [28] = target: Man(a1-2)Man(a1-3)[Man(a1-6)]Man(a1-6)[Man(a1-2)Man(a1-3)]Man(b1-4)GlcNAc(b1-4)GlcNAc
# Summary of the method: as §1
# [29] = target: Man(a1-2)Man(a1-6)[Man(a1-3)]Man(a1-6)[Man(a1-2)Man(a1-2)Man(a1-3)]Man(b1-4)GlcNAc(b1-4)GlcNAc
# Summary of the method: as §1
# Neu5Ac(a2-3)Gal = target: Neu5Ac(a2-3)Gal
# Summary of the method: as §1
# [30] = target: Neu5Ac(a2-3)Gal(b1-3)GlcNAc(b1-3)GalNAc
# Summary of the method: as §1
# [31] = target: Neu5Ac(a2-3)Gal(b1-3)[Fuc(a1-4)]GlcNAc(b1-3)Gal(b1-4)[Fuc(a1-3)]GlcNAc
# Summary of the method: as §1
# [32] = target: Neu5Ac(a2-3)Gal(b1-4)GlcNAc(b1-2)[Neu5Ac(a2-3)Gal(b1-4)GlcNAc(b1-6)]Man(a1-6)[Neu5Ac(a2-3)Gal(b1-4)GlcNAc(b1-2)Man(a1-3)][GlcNAc(b1-4)]Man(b1-4)GlcNAc(b1-4)GlcNAc
# Summary of the method: as §1
# [33] = target: Neu5Ac(a2-3)Gal(b1-4)[Fuc(a1-3)]GlcNAc(b1-3)GalNAc
# Summary of the method: as §1
# [34] = target: Neu5Ac(a2-8)Neu5Ac(a2-3)Gal(b1-3)GalNAc(b1-4)[Neu5Ac(a2-3)]Gal(b1-4)Glc
# Summary of the method: as §1
# [35] = target: Neu5Gc(a2-8)Neu5Ac(a2-3)Gal(b1-4)GlcNAc
# Summary of the method: as §1
# [36] = target: Neu5Gc(a2-8)Neu5Gc(a2-6)Gal(b1-4)GlcNAc
# Summary of the method: as §1
binder,measurement,setting,value
"ZG-16 (Homo sapiens), O60844 (protein) IQARSSSYSGEYGSGGGKRFSHSGNQLDGPITALRVRVNTYYIVGLQVRYGKVWSDYVGGRNGDLEEIFLHPGESVIQVSGKYKWYLKKLVFVTDKGRYLSFGKDSGTSFNAVPLHPNTVLRFISGRSGSLIDAIGLHWDVYPTSCSRCSRGSDDDDKAEPRGPTIKPCPPCKCPAPNLLGGPSVFIFPPKIKDVLMISLSPIVTCVVVDVSEDDPDVQISWFVNNVEVHTAQTQTHREDYNSTLRVVSALPIQHQDWMSGKEFKCKVNNKDLPAPIERTISKPKGSVRAPQVYVLPPPEEEMTKKQVTLTCMVTDFMPEDIYVEWTNNGKTELNYKNTEPVLDSDGSYFMYSKLRVEKKNWVERNSYSCSVVHEGLHNHHTTKSFSRTPGKRTYHHHHHHARKLTR",glycan array binding signal (z-score),[1],-0.196
same,glycan array binding signal (z-score),[2],-0.185
same,glycan array binding signal (z-score),Fuc(a1-2)[Gal(a1-3)]Gal,-0.217
same,glycan array binding signal (z-score),[3],0.273
same,glycan array binding signal (z-score),[4],-0.158
same,glycan array binding signal (z-score),[5],-0.205
same,glycan array binding signal (z-score),Gal(b1-3)Gal,-0.222
same,glycan array binding signal (z-score),[6],-0.193
same,glycan array binding signal (z-score),[7],-0.189
same,glycan array binding signal (z-score),[8],-0.226
same,glycan array binding signal (z-score),[9],-0.146
same,glycan array binding signal (z-score),[10],-0.166
same,glycan array binding signal (z-score),Gal6S(b1-4)Glc6S,-0.16
same,glycan array binding signal (z-score),GlcNAc(b1-3)Gal,-0.231
same,glycan array binding signal (z-score),[11],8.34
same,glycan array binding signal (z-score),[12],5.61
same,glycan array binding signal (z-score),Man(a1-2)Man(a1-3)Man,9.52
same,glycan array binding signal (z-score),[13],3.69
same,glycan array binding signal (z-score),[14],1.94
same,glycan array binding signal (z-score),[15],5.95
same,glycan array binding signal (z-score),Man(a1-3)[Man(a1-6)]Man,4.25
same,glycan array binding signal (z-score),[16],-0.183
same,glycan array binding signal (z-score),[17],-0.202
same,glycan array binding signal (z-score),[18],-0.209
same,glycan array binding signal (z-score),[19],-0.127
same,glycan array binding signal (z-score),[20],-0.21
same,glycan array binding signal (z-score),[21],-0.209
same,glycan array binding signal (z-score),[22],-0.182
same,glycan array binding signal (z-score),[23],-0.221
same,glycan array binding signal (z-score),[24],-0.132
Cohesin-hLangerin (Homo sapiens) (protein) LDDLDAVRIKVDTVNAKPGDTVRIPVRFSGIPSKGIANCDFVYSYDPNVLEIIEIEPGDIIVDPNPDKSFDTAVYPDRKIIVFLFAEDSGTGAYAITKDGVFATIVAKVKEGAPNGLSVIKFVEVGGFANNDLVEQKTQFFDGGANVGDTTEPATPTTPVTTPTTTDDLDAASYPRFMGTISDVKTNVQLLKGRVDNISTLDSEIKKNSDGMEAAGVQIQMVNESLGYVRSQFLKLKTSVEKANAQIQILTRSWEEVSTLNAQIPELKSDLEKASALNTKIRALQGSLENMSKLLKRQNDILQVVSQGWKYFKGNFYYFSLIPKTWYSAEQFCVSRNSHLTSVTSESEQEFLYKTAGGLIYWIGLTKAGMEGDWSWVDDTPFNKVQSARFWIPGEPNNAGNNEHCGNIKAPSLQAWNDAPCDKTFLFICKRPYVPSEPHHHHHH,glycan array binding signal (z-score),[25],-0.2
same,glycan array binding signal (z-score),[26],-0.336
same,glycan array binding signal (z-score),[27],4.94
same,glycan array binding signal (z-score),[12],5.38
same,glycan array binding signal (z-score),[14],6.69
same,glycan array binding signal (z-score),[28],-0.429
same,glycan array binding signal (z-score),[29],6.34
same,glycan array binding signal (z-score),Neu5Ac(a2-3)Gal,-0.391
same,glycan array binding signal (z-score),[30],-0.31
same,glycan array binding signal (z-score),[31],3.62
same,glycan array binding signal (z-score),[32],-0.447
same,glycan array binding signal (z-score),[33],0.356
same,glycan array binding signal (z-score),[34],-0.417
same,glycan array binding signal (z-score),[23],-0.412
same,glycan array binding signal (z-score),[35],-0.431
same,glycan array binding signal (z-score),[36],-0.412
